Results reported in PubChem BioAssay (EPA / NIEHS).
The source made the active and inactive calls. Rule for the calls: active = hit-call score of the fitted dose curve at least 0.9, where 1 is the maximum; inactive = score below 0.9.

Molecular target: Hepatocyte nuclear factor 3-beta (Homo sapiens) (UniProt Q9Y261)
Assay: ATG_FoxA2_CIS: Attagene CIS-FACTORIAL HepG2 Assay for human Forkhead box A2 (FOXA2) (AID 2282942)
Conditions: HepG2 cis-reporter transcription factor activity, 24 h; actives raise or lower the signal
Description: ATG_CIS is a cell-based, multiplexed-readout assay that uses HepG2, a human liver cell line, with measurements taken at 24 hours after chemical dosing in a 24-well plate.ATG_FoxA2_CIS is one of 52 assay component(s) measured or calculated from the ATG_CIS assay. It is designed to make measurements of mRNA induction, a form of inducible reporter, as detected with fluorescence intensity signals by Reverse transcription polymerase chain reaction (RT-PCR) and Capillary electrophoresis technology.Data from the assay component ATG_FoxA2_CIS was analyzed into 1 assay endpoint. This assay endpoint, ATG_FoxA2_CIS, was analyzed with bidirectional fitting relative to DMSO as the negative control and baseline of activity. Using a type of inducible reporter, measures of mRNA for gain or loss-of-signal activity can be used to understand the reporter gene at the transcription factor-level as they relate to the gene FOXA2. Furthermore, this assay endpoint can be referred to as a primary readout, because this assay has produced multiple assay endpoints where this one serves a reporter gene function. To generalize the intended target to other relatable targets, this assay endpoint is annotated to the dna binding intended target family, where the subfamily is forkhead box protein.
Human liver HepG2 cells are transiently transfected with multiple reporter transcription units (MRTUs) in 6-well plates using FuGene 6 reagent (Roche; 3 ml FuGene/1 mg DNA). The MRTU constructs are regulated by a cis-regulating element (promoter). […] A major difference between the CIS and TRANS system is that in CIS activities of endogenous TFs are measured, whereas the TRANS assay evaluates changes in activities of exogenous, chimeric NR-Gal4 proteins. […] At the end of 24 hour incubation, total RNA was isolated using TriZol reagent (Invitrogen). The isolated RNA is then reverse-transcribed using oligo(dT) primer and Mo-MLV reverse transcriptase (Invitrogen) with DNAse I (Ambion) treatment for 30 min. The one-tenth of the produced cDNA was amplified by PCR using Taq DNA polymerase (Invitrogen) and two reporter sequence-specific primers. The PCR products were fluorescently labeled by primer extension with 6-arboxyfluorescein (6-FAM) 5'-labeled reporter sequence-specific primer (2 min at 95 C, 20 s at 68 C and 10 min at 72 C) and these products were digested with 5U of HpaI (New England Biolabs) for 2h at 37 C. The fragments were purified using Qiaquick PCR columns (Qiagen), analyzed on an ABI 3130xL genetic analyzer (Applied Biosystems) with peak positions identified by using a set of X-rhodamine (ROX)-labeled MapMarker1000 molecular weight standards (BioVentures). The raw capillary electrophoresis data was processed using Attagraph software (Attagene).

Sequence of Hepatocyte nuclear factor 3-beta (Homo sapiens) (Q9Y261 whole entry, looked up): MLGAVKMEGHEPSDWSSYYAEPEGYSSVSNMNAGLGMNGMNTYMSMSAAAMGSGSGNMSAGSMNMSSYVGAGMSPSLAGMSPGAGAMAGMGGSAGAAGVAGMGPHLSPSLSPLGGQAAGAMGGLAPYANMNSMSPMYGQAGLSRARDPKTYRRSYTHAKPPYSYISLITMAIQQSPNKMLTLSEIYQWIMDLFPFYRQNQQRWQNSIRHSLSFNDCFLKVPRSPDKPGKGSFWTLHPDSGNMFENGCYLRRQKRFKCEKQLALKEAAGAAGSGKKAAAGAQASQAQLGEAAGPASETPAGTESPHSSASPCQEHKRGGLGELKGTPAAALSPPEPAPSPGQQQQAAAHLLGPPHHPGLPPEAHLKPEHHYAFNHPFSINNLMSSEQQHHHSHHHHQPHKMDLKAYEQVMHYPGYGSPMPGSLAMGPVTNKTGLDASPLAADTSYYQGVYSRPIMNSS

| SMILES | outcome |
| --- | --- |
| CC(C)=CCCC(C)CC(=O)O (stereo not given) | inactive |
| COc1ccccc1[N+](=O)[O-] | inactive |
| CCCCCCCCCCCCS(=O)(=O)Cl | inactive |
| CC(=O)OCCCc1ccccc1 | inactive |
| O=C(c1ccccc1)C(O)c1ccccc1 (stereo not given) | inactive |
| O=C(O)c1cccnc1C(=O)O | inactive |
| CC(C)CCCCCCc1ccc(OCCOCCO)cc1 | inactive |
| C=Cc1ccc(C)cc1 | inactive |
| C=C(C)[C@@H]1CC=C(C)C(=O)C1 | inactive |
| O=P(O)(O)O | inactive |
| C=C(C#N)C(=O)OCC | inactive |
| CC(C)Nc1nc(N)nc(Cl)n1 | inactive |
| CC(C=O)Cc1ccc(C(C)(C)C)cc1 (stereo not given) | inactive |
| C[C@H]1C[C@@H](O)CC(C)(C)C1 | inactive |
| ClC(c1ccccc1)(c1ccccc1)c1ccccc1 | inactive |
| C=C(C)C(=O)OCCOCCOCCOC(=O)C(=C)C | inactive |
| CC(C)c1ccccc1O | inactive |
| CCCCCCCCSCCO | inactive |
| CCC1CCCCC1 | inactive |
| CC(C)=CCCC(C)CCOC=O (stereo not given) | inactive |

| SMILES | outcome |
| --- | --- |
| CS(C)=O | inactive |
| CCCCCCOCCOCCO | inactive |
| Nc1c(Cl)cc(Cl)cc1[N+](=O)[O-] | inactive |
| CCC1(C)NC(=O)NC1=O (stereo not given) | inactive |
| CCOC(=O)CN | inactive |
| CCCC[P+](CCCC)(CCCC)CCCC | inactive |
| CC(C)(C)C1=CC(=O)C(C(C)(C)C)=CC1=O | inactive |
| Cc1cc(=O)oc2cc(N(C)C)ccc12 | inactive |
| CC(=O)c1ccccn1 | inactive |
| O=C(CS)OCCOC(=O)CS | inactive |
| Cc1cc(C)nc(NS(=O)(=O)c2ccc(N)cc2)n1 | inactive |
| OCCc1ccccc1 | inactive |
| CCCC[O][Al]([O]CCCC)[O]CCCC | inactive |
| CC1(C)CCC[C@]2(C)[C@H]3CCO[C@]3(C)CC[C@@H]12 | inactive |
| CN(C)c1ccncc1 | inactive |
| CC/C=C\CC/C=C/CO | inactive |
| CCC(Cl)C(Cl)C(Cl)CC(Cl)C(Cl)C(C)Cl (stereo not given) | inactive |
| CCCC(=O)C(CC)Sc1ccoc1C (stereo not given) | inactive |
| CCOc1ccc(NC(=O)CC(C)=O)cc1 | inactive |
| CCN(CC)C(=O)N(CC)CC | inactive |
